The experiment concerns MCF7 breast. As to the kind of experiment: NCI-60 one-dose screen, 48 h (100 = growth as untreated, 0 = no growth, -100 = all killed). The following applies: 10 µM unless noted.

Where “and” joins values, the source holds several entries; their conditions need not be identical. Equal entries are not always repeated. This is part of a sample that, as a whole, favours compounds with a hit. Of some 83,000 tested, about 20% had one in any assay.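 96-well plates, one dose, 48 hours. Percent growth reported; active if below 10.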 Calls of active or inactive are those of the source.

For the molecule `CC(C)=CCc1cc(C2COc3cc4c(c(O)c3C2=O)C=CC(C)(C)O4)c(O)cc1O` (stereo not drawn), the growth is -75.7% [100 µM] (active) and -83.3% [100 µM] (active). The same measure for `Cn1c2c(c3ccccc3c1=O)C(=O)c1ccccc1-2`: 26.8% [100 µM] (inactive) and 7.69% [100 µM] (active).

Consider `C[C@@H]1CC[C@H]2C(C)(C)[C@H]3C[C@@]12CC[C@@]3(C)O`, for which the growth was 93.1% [100 µM] (inactive) and -100% [100 µM] (active).

Take `CCOC(=O)COc1cc(-c2ccccc2)nc2cc(F)ccc12`: the growth is 49.3% [100 µM] (inactive) and 35.8% [100 µM] (inactive).

`CC(=O)c1ccc(NC(=O)/C(CC(=O)/C=C/c2ccccc2)=N/NC(N)=S)cc1`: the growth was 52.9% [100 µM] (inactive) and 4.14% [100 µM] (active).

Regarding `CCC(c1ccc(N(C)C)cc1)C1NC(=S)NC1=O` (stereo not drawn), the growth was 37.9% [100 µM] (inactive) and 10.5% [100 µM] (inactive). The same measure for `COC(=O)/C(=N\NC(=S)NN)C(C(=O)OC)C(=O)C(=O)Nc1cccc(C(F)(F)F)c1` (stereo not drawn): 63.8% [100 µM] (inactive) and 8.67% [100 µM] (active); for `C=CCNC1=C2C[C@@H](C)C[C@@H](OC)[C@@H](OC(=O)CCCN)[C@H](C)/C=C(\C)[C@@H](OC(N)=O)[C@H](OC)/C=C\C=C(/C)C(=O)NC(=CC1=O)C2=O`: -82% [100 µM] (active) and -94.9% [100 µM] (active).

(Values after PubChem BioAssay (NCI).)
